Source: PubChem BioAssay (National Center for Advancing Translational Sciences (NCATS))
D1 antagonist – blocks dopamine activation of the human D1 receptor; P21728; HEK293 TREx D1 cells, calcium flux, dopamine EC80; stronger effect = lower value; activity change, negative = inhibition, % at 10 µM; 3.2% of 360,000 active; AID 504652; in the data active means activity change below about -30%; further: on the % scale 0 is the no-effect control and ±100 the full control effect
Target sequence (P21728 whole entry, looked up): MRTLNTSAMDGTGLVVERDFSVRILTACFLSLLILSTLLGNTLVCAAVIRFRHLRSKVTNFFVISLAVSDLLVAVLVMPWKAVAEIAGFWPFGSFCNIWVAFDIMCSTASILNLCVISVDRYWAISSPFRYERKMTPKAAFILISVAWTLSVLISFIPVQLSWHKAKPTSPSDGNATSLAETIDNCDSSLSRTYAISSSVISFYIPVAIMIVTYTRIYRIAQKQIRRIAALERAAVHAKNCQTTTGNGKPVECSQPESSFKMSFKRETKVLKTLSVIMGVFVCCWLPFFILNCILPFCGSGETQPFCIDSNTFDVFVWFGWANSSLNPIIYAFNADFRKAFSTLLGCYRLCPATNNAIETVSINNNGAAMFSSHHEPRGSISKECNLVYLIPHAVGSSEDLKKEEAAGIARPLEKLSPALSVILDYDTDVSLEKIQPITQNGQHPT
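HEK293 T-REx cells expressing inducible, force-coupled D1 receptor; no-wash Ca dye, 30–90 min RT. Cmpd → 180 s read at 1 Hz → EC80 DA → 180 s read.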
TRHR ag – activates the human TRH receptor | P34981 | TRHR cells, calcium flux fluo-8, FDSS agonist mode | activation, % at 2 µM | 0.18% of 360,000 active | AID 493084; further: 0% is about no effect
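In this calcium-flux screen, cells bearing human TRHR are dye-loaded with fluo-8, baselined for 10 cycles, then exposed to library compounds; positive kinetic calcium responses during the agonist phase mark hits, with TRH as control.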
D1 PAM – potentiators of human D1 dopamine receptor | P21728 | HEK293 TREx D1 cells, calcium flux, dopamine EC20 potentiation | potentiation, % at 10 µM | 0.036% of 360,000 active; in the data active means potentiation above about 30%; further: 0% is about no effect
TRHR PAM – TRH receptor (human) allosteric enhancement; TRHR cells, fluo-8 calcium fluorescence, EC20 TRH enhancement; enhancement, % at 2 µM; 0.66% of 360,000 active; in the data active means enhancement above about 30%; further: 0% is about no effect
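Enhancer read-out: after compound pinning and an initial kinetic agonist-mode read, an EC20 of TRH (10 nM final) was injected and fluo-8 calcium signal (Ex 480/Em 530) followed at 1 s/cycle for 100 cycles in TRHR-expressing cells.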
D1 ag – activates the human D1 dopamine receptor; 1% of 360,000 active; activation, % at 2 µM; HEK293 T-REx D1 cells, calcium flux, agonist mode; further: 0% is about no effect
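Inducible HEK293 T-REx D1 cells, force-coupled to calcium signalling, were plated at 4000 cells/well with tetracycline and held overnight at 30 C. After no-wash calcium dye loading, compound-evoked calcium rise over 180 s flagged agonists.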
Active calls of the source: *; ! = not active in a repeat. Hits are enriched below; roughly 4.7% of the tested compounds scored in any of these assays. Unless noted, no stated cut-off is given here; in the data, active means activation above about 30%; inactive means the rest.

SMILES	D1 antagonist	TRHR ag	D1 PAM	TRHR PAM	D1 ag
Cc1cc(C)cc(OCC(=O)OCC(=O)c2cc(C)n(C3CC3)c2C)c1	-30*	0	-7	12	5
Cc1nc2[nH]c(=O)c3c(n2n1)NC1=C(C(=O)CC(C)(C)C1)C3c1ccccc1 (stereo not drawn)	-51*	0	-3	0	5
CCOC(=O)c1ccccc1NC1c2ccccc2C(=O)N1C1CCN(C(=O)OCC)CC1 (stereo not drawn)	3	0	2	5	12
COc1cc(CC(=O)Nc2ccc(Cl)c(C(F)(F)F)c2)cc(OC)c1OC	-35*	2	-3	1	12
CCOC(=O)c1c(C)[nH]c(NC(=O)NNC(=O)c2ccccc2Cl)c1C	-31*	0	-10	10	1
Cc1cc2c(s1)c1cnn(Cc3c(F)cccc3C(F)(F)F)c(=O)c1n2C	-1	-1	-6	-1	9
CN(C)c1ccc(CNC(=O)CN2C(=O)CCn3nc(-c4cn(C)c5ccccc45)cc32)cc1	-4	0	0	0	2
CC(=O)c1ccc(N2CCN(C(=O)Nc3cccc(F)c3)CC2)cc1	-35*!	1	-4	-1	5
COc1ccccc1OCc1ccc(C(=O)Nc2ccc(Cl)cn2)o1	-36*	-1	-5	-8	3
CCCCNC(=O)c1ccc(N2CCC3(CC2)OCCO3)c([N+](=O)[O-])c1	-50*	0	-6	1	2
CCC(=O)N1c2ccccc2CC1C(=O)NCCc1ccccc1 (stereo not drawn)	4	0	0	-4	-1
Cc1cc2nc(NCCCO)n(CC(=O)c3cc(C(C)(C)C)c(O)c(C(C)(C)C)c3)c2cc1C	6	0	1	-1	5
COc1ccc(C2C(C(=O)c3cccs3)=C(O)C(=O)N2c2nncs2)cc1 (stereo not drawn)	-21	36*	-3	3	67*
O=C(O)c1cc(Cl)ccc1-c1ccc(/C=C/c2cc(C(F)(F)F)[nH]c(=O)n2)o1	-14	73*	9	-2	97*
Cc1cccc(Nc2ncnc3onc(-c4cccc(Cl)c4)c23)c1C	1	0	0	9	2
COc1cc(OC)cc(-c2nc3nc(C)c(CCC(=O)Nc4ccc(C)cc4C)c(C)n3n2)c1	3	0	1	3	1
CNc1nc(-c2ccc3c(c2)CCN3C(=O)c2ccccc2C)cs1	-6	-1	1	11	0
NS(=O)(=O)c1ccc(CCNc2nccn(-c3cccc(C(F)(F)F)c3)c2=O)cc1	-32*	-1	-5	-2	3
CC(=O)N/C(=C\c1ccccc1)C(=O)OCC(=O)Nc1cc(S(=O)(=O)N(C)C)ccc1Cl	0	0	-6	11	5
CC(C)CN(CC(C)C)C(=O)COc1ccccc1C(N)=O	-35*	0	-1	4	4
Cc1cccc(N2CCN(S(=O)(=O)c3ccc(F)c(C(=O)Nc4ccc(C(C)C)cc4)c3)CC2)c1C	4	0	-1	1	0
Cc1cccc(C(=O)NC(=S)NNC(=O)c2cccs2)c1	-18	42*	-5	-10	213*
COc1ccc(C(NC(=O)C2CCCCC2)c2c(O)ccc3ccccc23)cc1 (stereo not drawn)	-46*	0	-9	-1	0
CC(C)(C)OC(=O)Cc1nnc(-c2cc3ccccc3[nH]2)s1	8	1	0	-3	2
COc1ccc(-c2noc(COc3ccc(C)cc3C)n2)cc1OC	3	1	0	-7	14
SMILES	D1 antagonist	TRHR ag	D1 PAM	TRHR PAM	D1 ag
CC(C)Cc1ccc(C(C)C(=O)Nc2ccc(O)cc2)cc1 (stereo not drawn)	-68*	14	5	-11	83*
O=C(CSc1ccc(-c2ccc(F)cc2)nn1)N1CCCc2ccccc21	13	0	1	2	4
CCCN1C(=O)S/C(=C/c2ccc(N3CCOCC3)o2)C1=O	-21	-1	11	5	103*
Cc1nc(SCCOc2ccc(F)cc2)c2ccccc2n1	3	0	-11	2	34*
Cc1cc(CNC(=O)c2cccc(OC3CCN(S(=O)(=O)N(C)C)CC3)c2)on1	-39*	0	-10	3	9
CCNC(=O)C1CCCN(c2nnc(C)c3c(C)n(-c4ccc(C)cc4)nc23)C1 (stereo not drawn)	2	-1	-1	2	4
Cc1cc(Cl)ccc1NC(=O)CSc1nc2c(c(=O)[nH]1)CCC2	3	0	-2	15	0
